An excerpt weighted towards active compounds, which were near 3.3% of everything screened.
AmpC detergent – AmpC beta-lactamase inhibition with detergent present | P00811 | AmpC hydrolysis of nitrocefin, absorbance 480 nm, 0.01% Triton | Potency, µM (titrated, usually from 114 µM), for the others: at the highest dose activity change, negative = inhibition, most hits filed as inhibitors | 370,000 compounds, 0.041% hits;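 further: 0% = no-compound wells and -100% = no-enzyme wells; nearly all actives have a fitted effect of over 25% in size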
Target sequence (P00811 whole entry, looked up): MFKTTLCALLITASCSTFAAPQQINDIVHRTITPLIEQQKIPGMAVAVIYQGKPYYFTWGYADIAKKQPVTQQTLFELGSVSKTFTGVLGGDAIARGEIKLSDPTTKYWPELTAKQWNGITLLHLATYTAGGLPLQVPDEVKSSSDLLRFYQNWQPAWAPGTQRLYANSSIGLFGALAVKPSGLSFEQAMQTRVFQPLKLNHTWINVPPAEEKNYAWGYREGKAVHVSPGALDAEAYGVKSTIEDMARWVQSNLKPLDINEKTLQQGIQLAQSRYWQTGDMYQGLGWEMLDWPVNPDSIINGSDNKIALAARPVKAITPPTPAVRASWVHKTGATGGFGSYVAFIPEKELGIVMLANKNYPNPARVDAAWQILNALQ
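20 mM phosphate pH 7.0 + 0.01% (detergent screen) or 0.0001% Triton X-100; 5.3 nM AmpC reagent; cpd preinc 15 min RT; nitrocefin (800 uM stock) to start; A480 q20 s × 4 min; Activity was normalised to no-enzyme and no-compound control wells.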
AmpC no deterg – AmpC beta-lactamase inhibition without detergent; Potency, µM (top dose mostly 57.1 µM), for inactives: at the highest dose activity change, negative = inhibition, actives largely listed as inhibitors; P00811; AID 485341; AmpC nitrocefin hydrolysis, absorbance 480 nm, 0.0001% Triton; 330,000 compounds, 0.52% hits;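 further: plate controls were no compound for no effect and no enzyme for full effect; nearly all actives have a fitted effect of over 20% in size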
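20 mM phosphate pH 7.0 + 0.01% (detergent screen) or 0.0001% Triton X-100; 5.3 nM AmpC reagent; cpd preinc 15 min RT; nitrocefin (800 uM stock) to start; A480 q20 s × 4 min; Activity was normalised to no-enzyme and no-compound control wells.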
Sm TGR inh – S. mansoni TGR enzyme inhibition; Q962Y6; purified TGR, DTNB reduction, TNB absorbance 405 nm; Potency, µM (doses to about 114 µM), without a hit: at the highest dose activity change, negative = inhibition, most hits filed as inhibitors; 360,000 compounds, 3% hits; further: nearly all actives have a fitted effect of over 60% in size
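TGR 20 nM + NADPH 100 uM (dispensed conc.), cpd preinc 15 min RT; start with NADPH (500 uM addition) then DTNB (15 mM addition). Kinetic TNB absorbance, 405 nm filter. Four-parameter Hill fit across titration.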
The depositor's hits bear a star; ? = inconclusive; · = no result given; [ ] = another dose, or the depositor's remark. The call rests on the fitted dose curve; in most records, active means well fitted curve in the direction sought with a large enough effect; inconclusive means small, poorly fitted or top-dose-only effect, or another doubt; inactive means no such curve, though single readings can be large; an effect the other way counts as inactive or inconclusive. Unless noted, on the % scale 0 is the no-effect control and ±100 the full control effect; potency means the concentration at half of the fitted maximal effect.

SMILES	AmpC detergent	AmpC no deterg	Sm TGR inh
Cc1ccccc1-c1nc(CN2CCC(C(=O)NCc3ccccc3Cl)CC2)c(C)o1	-5%	·	6%
Cc1cnc(C(=O)Nc2ccccc2-c2ccc(C)o2)cn1	1%	-13%	20µM*
CCOC(=O)C1=C(C)Nc2ccccc2S1	-5%	-30%	-10%
NC(=O)C1CCN(c2c([N+](=O)[O-])cc(C(F)(F)F)cc2[N+](=O)[O-])CC1	-5%	18%	17%
Cn1cccc1/C=C1\C(=O)NC(=O)N(Cc2ccco2)C1=O	4%	-31%	40µM*
C/C(=N\NC(=O)c1cc(O)ccc1O)c1cccc(NC(=O)c2ccc(Cl)cc2)c1	2%	-46%	40µM*
CCOc1ccccc1NS(=O)(=O)c1c(C)nc2sccn2c1=O	14%	·	0%
Cc1ccc(C(=O)Nc2ncc3c(n2)CC(c2ccco2)CC3=O)cc1 (configuration not stated)	-13%	-36%	?
COc1ccc(C2C=C(c3ccc(Cl)cc3)Nc3nc(NC(C)=O)nn32)cc1 (configuration not stated)	-12%	5%	?
COc1ccccc1Nc1nc(-c2cccc(N3C(=O)c4ccccc4C3=O)c2)cs1	-13%	-19%	-3%
Cc1nc2ccc(S(=O)(=O)N(CC(=O)Nc3cccc(Cl)c3)Cc3ccccc3)cc2s1	0%	·	-5%
COc1cc2c(cc1OC)C1O[C@](c3ccsc3)(C2)Oc2c1c(=O)oc1ccc(F)cc21	4%[22.9 µM]	138%[11.4 µM]	?
O=C(Cn1cc(S(=O)(=O)Cc2ccc(F)cc2)c2ccccc21)NCCc1ccccc1	3%	·	1%
CCCN(c1ccc(OCC)cc1)c1ncnc2nc[nH]c12	?	0.71µM*	2%
Cc1cc(C)c(NC(=O)CSc2nc3ccccc3nc2N2CCCCC2)c(C)c1	30%	·	-5%
Cc1ccc(-c2cc(C(=O)N3CCN(S(=O)(=O)c4ccc(Br)s4)CC3)[nH]n2)cc1C	2%	·	-1%
CCOC(=O)c1cc(C)n(CC2CCC(C(=O)Nc3ccc(C(C)=O)cc3)CC2)c1C (configuration not stated)	-1%	·	4%
Cc1ccc2[nH]cc(CCNC(=O)/C=C/c3ccco3)c2c1	0%	-20%	28µM*
N#Cc1cc(-c2ccccc2)nn1-c1ccccc1	?	-25%	0.63µM*
CCCCCOC(=O)C1=C(C)NC(=O)NC1c1ccc2c(c1)OCO2 (configuration not stated)	?	-13%	4%
CCn1nc(C(=O)OCC(=O)N2CCc3ccccc32)c2ccccc2c1=O	-5%	73%	20µM*
CCOc1ccc(CNC(=O)CCS(=O)(=O)c2cc3c(cc2Cl)NC(=O)CO3)cc1OC	8%	·	-1%
COC(=O)c1cc(S(=O)(=O)N2CCN(c3ccc(C)cc3C)CC2)cn1C	-1%	·	3%
O=C(NCc1ccccc1)C1=C[C@H](c2ccc3c(c2)OCO3)C[C@H](OCCCCO)O1	-6%	8%	?
CC(C)c1ccc(S(=O)(=O)/N=C2\C=C(NS(=O)(=O)c3ccccc3)C(=O)c3ccccc32)cc1	-4%	-51%	?
SMILES	AmpC detergent	AmpC no deterg	Sm TGR inh
COc1ccc2nc(NC(=O)c3ccc(NS(=O)(=O)c4cccs4)cc3)sc2c1	?	2.5µM*	-10%
CCCn1nc(NC(=O)c2ccco2)c2cc3cc(C)ccc3nc21	0%	50%	11µM*
CCOC(=O)c1sc2ccccc2c1S(=O)(=O)N1CCN(c2cc(C)ccc2C)CC1	-1%	·	7%
CCCCNC(=O)CS(=O)Cc1nc(-c2cccc(Cl)c2)oc1C (configuration not stated)	?	35%	32µM*
CC1=C(C(=O)OCCCBr)C(c2ccc3c(c2)OCO3)NC(=O)N1 (configuration not stated)	7%	-10%	25µM*
CCOc1ccccc1CNC(=O)C1CCN(c2nnc(-n3c(C)ccc3C)s2)CC1	24%	·	?
Cn1c(-c2ccc(Br)o2)nc2cc(Br)ccc21	-13%	-19%	13µM*
Cc1onc(-c2c(F)cccc2Cl)c1C(=O)NCc1ccccc1	-2%	2%	5%
COc1ccc(CCC(=O)NCc2ccc3c(c2)CCN3C(=O)c2ccc(Cl)cc2)cc1	-1%	·	-4%
COC(=O)CN1C(=O)N/C(=C/c2ccc(C)o2)C1=O	-5%	-11%	28µM*
CCOP(=O)(OCC)C(NC(=O)Cc1ccccc1)C(Cl)(Cl)Cl (configuration not stated)	-2%	-12%	2%
O=C(NCCCN1CCCC1)c1ccc(Cn2c(=S)[nH]c3ccc(Br)cc3c2=O)cc1	?	26%	45µM*
Cc1ccccc1Cc1c(C)nc2nc(SCC(=O)NC(C)c3ccccc3)nn2c1C (configuration not stated)	5%	·	-3%
Cc1cc(O)c2c(c1O)C(=O)[C@]13C(=C2O)C(=O)[C@@H]2[C@@H](O)[C@H]1[C@@H]1[C@H](O)[C@H]3C(=O)C3=C(O)c4c(O)cc(C)c(O)c4C(=O)[C@]312	·	28µM*	·
O=C(CC1Oc2ccccc2NC1=O)NCCCN1CCOCC1 (configuration not stated)	?	2.5µM*	6%
O=C(CCN1C(=O)c2ccccc2C1=O)C1=NN[C@@H]2C(=O)N(c3ccc4c(c3)OCO4)C(=O)[C@H]12	-7%	-23%	25µM*
CCOC(=O)N1CCC(N2CCN(Cc3ccccc3)C(CCO)C2)CC1 (configuration not stated)	0%	-8%	16µM*
Cc1ccc(CSc2nc3ccncc3n2Cc2nc(-c3ccccc3C)oc2C)cc1	17%	·	-4%
CCn1c(SCC(=O)c2ccc(C)cc2)nnc1-c1ccoc1C	2%	11%	?
COC(=O)CN1C(=O)CC(C)(C)S(=O)c2ccccc21 (configuration not stated)	?	1.3µM*	0%
CCOc1cc(CNC(=O)c2ccc3c(c2)NC(=O)C2CCCCN32)cc(OCC)c1OCC (configuration not stated)	23%	·	6%
CCOC(=O)C1=C(C)N=c2s/c(=C\c3ccncc3)c(=O)n2C1c1ccc2c(c1)OCO2 (configuration not stated)	?	25%	-14%
O=C1CN(C(=O)c2ccc(Cl)cc2Cl)C(c2ccc(F)cc2)c2cc(F)ccc2N1 (configuration not stated)	8%	·	2%
Cc1cccc(C(=O)NNC(=O)c2ccc(F)cc2)c1	-7%	-12%	7.9µM*
O=C(Cc1ccccc1)Nc1cc(-c2nc3cc(Cl)ccc3o2)ccc1Cl	0%	·	0%
CC1=C(Nc2ccc(C(=O)O)cc2)C(=O)c2ccccc2C1=O	-13%	-24%	22µM*
O=C(NCc1ccc(F)cc1)c1ccc(S(=O)(=O)N2CCCCC2)cc1	1%	-39%	-6%
COc1ccc(NC(=O)CN2CCN(S(=O)(=O)c3ccc(Cl)cc3)CC2)cc1Cl	-12%	-22%	5%
COc1ccc(NC2c3ccccc3C(=O)N2Cc2ccco2)cc1OC (configuration not stated)	-16%	-12%	-35%

Screens deposited in PubChem BioAssay by National Center for Advancing Translational Sciences (NCATS).
